The whole screen tested about 5,500 compounds, of which about 2,000 (36%) were called active. Inconclusive results (about 18%) are left out. No stated cut-off is given here; in the data, active means normalized growth mostly below about 0.91 (no sharp cut-off); inconclusive means no clear call, values can overlap the other calls; inactive means mostly above about 0.92. The list shows a part of the results.
Test: chemical genetic growth profiling, strain panel (AID 1159580);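 further: tested at 20 µM; growth read once vehicle control cultures reached saturation at 30 °C; 1 = growth at the plate median or of vehicle wells; lower values mean less growth of the strain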
Details: growth OD

Measured: normalized growth

COc1ccc2ccc(=O)oc2c1CC=C(C)C
inactive: S. cerevisiae deletion strains, locus YAL021C, strain ccr4, hits give low values 1.02 | S. cerevisiae deletion strains, locus YBR171W, strain sec66, hits give low values 0.896 | S. cerevisiae deletion strains, locus YDL005C, strain med2, hits give low values 0.948 | S. cerevisiae deletion strains, locus YDL185W, strain tfp1, hits give low values 0.928 | S. cerevisiae deletion strains, locus YDR069C, strain doa4, hits give low values 1.03 | S. cerevisiae deletion strains, locus YDR195W, strain ref2 1.02 | S. cerevisiae deletion strains, locus YDR297W, strain sur2, hits give low values 0.934 | S. cerevisiae deletion strains, locus YDR334W, strain swr1, hits give low values 0.936 | S. cerevisiae deletion strains, locus YDR335W, strain msn5, hits give low values 0.95 | S. cerevisiae deletion strains, locus YEL037C, strain rad23, hits give low values 0.935 | S. cerevisiae deletion strains, locus YEL061C, strain CIN8 (second series), hits give low values 0.921 | S. cerevisiae deletion strains, locus YER015W, strain faa2, hits give low values 0.935 | S. cerevisiae deletion strains, locus YER111C, strain swi4, hits give low values 0.942 | S. cerevisiae deletion strains, locus YFR010W, strain ubp6, hits give low values 0.923 | S. cerevisiae deletion strains, locus YGL173C, strain kem1, hits give low values 0.94 | S. cerevisiae deletion strains, locus YHR027C, strain rpn1, hits give low values 0.957 | S. cerevisiae deletion strains, locus YIL073C, strain SPO22, hits give low values 0.85 | S. cerevisiae deletion strains, locus YJL095W, strain BCK1 (second series), hits give low values 0.936 | S. cerevisiae deletion strains, locus YJL115W, strain asf1, hits give low values 0.967 | S. cerevisiae deletion strains, locus YJL154C, strain vps35, hits give low values 0.944 | S. cerevisiae deletion strains, locus YJL168C, strain set2, hits give low values 0.941 | S. cerevisiae deletion strains, locus YJL187C, strain SWE1, hits give low values 0.937 | S. cerevisiae deletion strains, locus YKL160W, strain elf1, hits give low values 0.912 | S. cerevisiae deletion strains, locus YLL041C, strain sdh2, hits give low values 0.945 | S. cerevisiae deletion strains, locus YLR342W, strain FKS1, hits give low values 0.923 | S. cerevisiae deletion strains, locus YLR384C, strain iki3, hits give low values 0.957 | S. cerevisiae deletion strains, locus YML016C, strain PPZ1, hits give low values 0.926 | S. cerevisiae deletion strains, locus YMR231W, strain pep5, hits give low values 0.935 | S. cerevisiae deletion strains, locus YMR307W, strain GAS1, hits give low values 0.706 | S. cerevisiae deletion strains, locus YNL209W, strain ssb2, hits give low values 0.958 | S. cerevisiae deletion strains, locus YNL248C, strain rpa49, hits give low values 0.971 | S. cerevisiae deletion strains, locus YNL250W, strain rad50, hits give low values 0.918 | S. cerevisiae deletion strains, locus YOL012C, strain htz1 0.768 | S. cerevisiae deletion strains, locus YOR061W, strain CKA2, hits give low values 0.929 | S. cerevisiae deletion strains, locus YOR080W, strain dia2, hits give low values 0.93 | S. cerevisiae deletion strains, locus YOR083W, strain WHI5, hits give low values 0.895 | S. cerevisiae deletion strains, locus YOR106W, strain vam3, hits give low values 0.917 | S. cerevisiae deletion strains, locus YPL051W, strain arl3, hits give low values 0.931 | S. cerevisiae deletion strains, locus YPL106C, strain sse1, hits give low values 0.917 | S. cerevisiae deletion strains, locus YPL240C, strain hsp82, hits give low values 0.96 | S. cerevisiae deletion strains, locus YPR141C, strain kar3, hits give low values 0.937
active: S. cerevisiae deletion strains, locus YAL026C, strain drs2, hits give low values 0.883 | S. cerevisiae deletion strains, locus YAL030W, strain snc1, hits give low values 0.92 | S. cerevisiae deletion strains, locus YBL061C, strain skt5, hits give low values 0.912 | S. cerevisiae deletion strains, locus YBR009C, strain hhf1, hits give low values 0.769 | S. cerevisiae deletion strains, locus YBR021W, strain FUR4, hits give low values 0.662 | S. cerevisiae deletion strains, locus YBR023C, strain chs3, hits give low values 0.843 | S. cerevisiae deletion strains, locus YBR229C, strain ROT2, hits give low values 0.885 | S. cerevisiae deletion strains, locus YBR231C, strain swc5, hits give low values 0.866 | S. cerevisiae deletion strains, locus YBR279W, strain paf1, hits give low values 0.929 | S. cerevisiae deletion strains, locus YCL011C, strain gbp2, hits give low values 0.787 | S. cerevisiae deletion strains, locus YCL016C, strain dcc1, hits give low values 0.891 | S. cerevisiae deletion strains, locus YCL029C, strain bik1, hits give low values 0.826 | S. cerevisiae deletion strains, locus YCL061C, strain MRC1, hits give low values 0.835 | S. cerevisiae deletion strains, locus YCL069W, strain vba3, hits give low values 0.919 | S. cerevisiae deletion strains, locus YCR088W, strain abp1, hits give low values 0.915 | S. cerevisiae deletion strains, locus YDL035C, strain GPR1, hits give low values 0.794 | S. cerevisiae deletion strains, locus YDL040C, strain nat1, hits give low values 0.91 | S. cerevisiae deletion strains, locus YDL074C, strain BRE1, hits give low values 0.752 | S. cerevisiae deletion strains, locus YDL101C, strain DUN1, hits give low values 0.768 | S. cerevisiae deletion strains, locus YDL192W, strain arf1, hits give low values 0.794 | S. cerevisiae deletion strains, locus YDR001C, strain nth1, hits give low values 0.909 | S. cerevisiae deletion strains, locus YDR101C, strain arx1, hits give low values 0.823 | S. cerevisiae deletion strains, locus YDR137W, strain rgp1, hits give low values 0.715 | S. cerevisiae deletion strains, locus YDR159W, strain sac3, hits give low values 0.771 | S. cerevisiae deletion strains, locus YDR162C, strain NBP2, hits give low values 0.645 | S. cerevisiae deletion strains, locus YDR318W, strain mcm21, hits give low values 0.741 | S. cerevisiae deletion strains, locus YDR388W, hits give low values 0.89 | S. cerevisiae deletion strains, locus YDR392W, strain spt3, hits give low values 0.396 | S. cerevisiae deletion strains, locus YDR502C, strain sam2, hits give low values 0.788 | S. cerevisiae deletion strains, locus YEL003W, strain gim4, hits give low values 0.832 | S. cerevisiae deletion strains, locus YEL061C, strain CIN8, hits give low values 0.774 | S. cerevisiae deletion strains, locus YER016W, strain bim1, hits give low values 0.91 | S. cerevisiae deletion strains, locus YER110C, hits give low values 0.873 | S. cerevisiae deletion strains, locus YER155C, strain BEM2 (second series), hits give low values 0.434 | S. cerevisiae deletion strains, locus YER155C, strain BEM2, hits give low values 0.657 | S. cerevisiae deletion strains, locus YER167W, strain BCK2, hits give low values 0.561 | S. cerevisiae deletion strains, locus YGL078C, strain dbp3, hits give low values 0.917 | S. cerevisiae deletion strains, locus YGL086W, strain mad1, hits give low values 0.844 | S. cerevisiae deletion strains, locus YGL167C, strain pmr1, hits give low values 0.908 | S. cerevisiae deletion strains, locus YGL227W, strain vid30, hits give low values 0.875 | S. cerevisiae deletion strains, locus YGL240W, strain doc1, hits give low values 0.701 | S. cerevisiae deletion strains, locus YGL248W, strain PDE1, hits give low values 0.704 | S. cerevisiae deletion strains, locus YGL253W, strain hxk2, hits give low values 0.818 | S. cerevisiae deletion strains, locus YGR135W, strain pre9, hits give low values 0.75 | S. cerevisiae deletion strains, locus YGR252W, strain gcn5, hits give low values 0.583 | S. cerevisiae deletion strains, locus YHR013C, strain ard1, hits give low values 0.801 | S. cerevisiae deletion strains, locus YHR030C, strain SLT2, hits give low values 0.831 | S. cerevisiae deletion strains, locus YHR079C, strain IRE1 (second series), hits give low values 0.896 | S. cerevisiae deletion strains, locus YHR094C, strain hxt1, hits give low values 0.898 | S. cerevisiae deletion strains, locus YHR129C, strain ARP1, hits give low values 0.741 | S. cerevisiae deletion strains, locus YHR142W, strain chs7, hits give low values 0.739 | S. cerevisiae deletion strains, locus YHR200W, strain rpn10, hits give low values 0.812 | S. cerevisiae deletion strains, locus YIL066C, strain RNR3, hits give low values 0.622 | S. cerevisiae deletion strains, locus YIL125W, strain kgd1, hits give low values 0.888 | S. cerevisiae deletion strains, locus YIR030C, strain dcg1, hits give low values 0.841 | S. cerevisiae deletion strains, locus YJL092W, strain hpr5, hits give low values 0.896 | S. cerevisiae deletion strains, locus YJL095W, strain BCK1, hits give low values 0.566 | S. cerevisiae deletion strains, locus YJL129C, strain trk1, hits give low values 0.866 | S. cerevisiae deletion strains, locus YJL134W, strain LCB3, hits give low values 0.921 | S. cerevisiae deletion strains, locus YJL164C, strain tpk1, hits give low values 0.883 | S. cerevisiae deletion strains, locus YJL166W, strain qcr8, hits give low values 0.803 | S. cerevisiae deletion strains, locus YJL187C, strain SWE1 (second series), hits give low values 0.783 | S. cerevisiae deletion strains, locus YJR043C, strain POL32, hits give low values 0.538 | S. cerevisiae deletion strains, locus YKL009W, strain mrt4, hits give low values 0.873 | S. cerevisiae deletion strains, locus YKL068W, hits give low values 0.898 | S. cerevisiae deletion strains, locus YKL085W, strain MDH1 (second series), hits give low values 0.916 | S. cerevisiae deletion strains, locus YKL085W, strain MDH1, hits give low values 0.916 | S. cerevisiae deletion strains, locus YKR001C, strain vps1, hits give low values 0.589 | S. cerevisiae deletion strains, locus YKR026C, strain gcn3, hits give low values 0.906 | S. cerevisiae deletion strains, locus YKR091W, strain srl3, hits give low values 0.926 | S. cerevisiae deletion strains, locus YLL001W, strain dnm1, hits give low values 0.87 | S. cerevisiae deletion strains, locus YLL026W, hits give low values 0.857 | S. cerevisiae deletion strains, locus YLR027C, strain aat2, hits give low values 0.845 | S. cerevisiae deletion strains, locus YLR039C, strain RIC1, hits give low values 0.438 | S. cerevisiae deletion strains, locus YLR058C, strain SHM2, hits give low values 0.794 | S. cerevisiae deletion strains, locus YLR102C, strain apc9, hits give low values 0.891 | S. cerevisiae deletion strains, locus YLR221C, strain rsa3, hits give low values 0.871 | S. cerevisiae deletion strains, locus YLR258W, strain gsy2, hits give low values 0.848 | S. cerevisiae deletion strains, locus YLR262C, strain YPT6 (second series), hits give low values 0.642 | S. cerevisiae deletion strains, locus YLR262C, strain YPT6, hits give low values 0.476 | S. cerevisiae deletion strains, locus YLR268W, strain sec22, hits give low values 0.723 | S. cerevisiae deletion strains, locus YLR320W, strain mms22, hits give low values 0.607 | S. cerevisiae deletion strains, locus YLR330W, strain CHS5, hits give low values 0.658 | S. cerevisiae deletion strains, locus YLR342W, strain FKS1 (second series), hits give low values 0.705 | S. cerevisiae deletion strains, locus YLR357W, strain rsc2, hits give low values 0.761 | S. cerevisiae deletion strains, locus YLR370C, strain arc18, hits give low values 0.899 | S. cerevisiae deletion strains, locus YLR371W, strain rom2, hits give low values 0.889 | S. cerevisiae deletion strains, locus YLR418C, strain cdc73, hits give low values 0.492 | S. cerevisiae deletion strains, locus YML032C, strain rad52, hits give low values 0.779 | S. cerevisiae deletion strains, locus YML120C, strain ndi1, hits give low values 0.822 | S. cerevisiae deletion strains, locus YML124C, strain tub3, hits give low values 0.859 | S. cerevisiae deletion strains, locus YMR058W, strain fet3, hits give low values 0.89 | S. cerevisiae deletion strains, locus YMR078C, strain ctf18, hits give low values 0.891 | S. cerevisiae deletion strains, locus YMR125W, strain sto1, hits give low values 0.81 | S. cerevisiae deletion strains, locus YMR129W, hits give low values 0.904 | S. cerevisiae deletion strains, locus YMR205C, strain PFK2, hits give low values 0.659 | S. cerevisiae deletion strains, locus YMR223W, strain ubp8, hits give low values 0.797 | S. cerevisiae deletion strains, locus YMR263W, strain SAP30, hits give low values 0.826 | S. cerevisiae deletion strains, locus YNL067W, strain RPL9B, hits give low values 0.762 | S. cerevisiae deletion strains, locus YNL071W, strain lat1, hits give low values 0.672 | S. cerevisiae deletion strains, locus YNL153C, strain GIM3, hits give low values 0.713 | S. cerevisiae deletion strains, locus YNL233W, strain BNI4, hits give low values 0.567 | S. cerevisiae deletion strains, locus YNL271C, strain bni1, hits give low values 0.907 | S. cerevisiae deletion strains, locus YNL298W, strain CLA4, hits give low values 0.829 | S. cerevisiae deletion strains, locus YNL307C, strain MCK1, hits give low values 0.381 | S. cerevisiae deletion strains, locus YNL322C, strain KRE1 (second series), hits give low values 0.807 | S. cerevisiae deletion strains, locus YNL322C, strain KRE1, hits give low values 0.804 | S. cerevisiae deletion strains, locus YNR049C, strain mso1, hits give low values 0.914 | S. cerevisiae deletion strains, locus YNR052C, strain pop2, hits give low values 0.909 | S. cerevisiae deletion strains, locus YOL147C, strain pex11, hits give low values 0.726 | S. cerevisiae deletion strains, locus YOR001W, strain rrp6, hits give low values 0.889 | S. cerevisiae deletion strains, locus YOR069W, strain VPS5, hits give low values 0.89 | S. cerevisiae deletion strains, locus YOR070C, strain gyp1, hits give low values 0.917 | S. cerevisiae deletion strains, locus YOR136W, strain idh2, hits give low values 0.911 | S. cerevisiae deletion strains, locus YOR144C, strain elg1, hits give low values 0.855 | S. cerevisiae deletion strains, locus YOR184W, strain ser1, hits give low values 0.481 | S. cerevisiae deletion strains, locus YOR265W, strain rbl2, hits give low values 0.921 | S. cerevisiae deletion strains, locus YOR270C, strain vph1, hits give low values 0.532 | S. cerevisiae deletion strains, locus YOR290C, strain snf2, hits give low values 0.712 | S. cerevisiae deletion strains, locus YOR316C, strain cot1, hits give low values 0.864 | S. cerevisiae deletion strains, locus YPL078C, strain atp4, hits give low values 0.845 | S. cerevisiae deletion strains, locus YPR119W, strain clb2, hits give low values 0.888 | S. cerevisiae deletion strains, locus YPR163C, strain tif3, hits give low values 0.796 | S. cerevisiae deletion strains, locus YPR167C, strain met16, hits give low values 0.799 | S. cerevisiae deletion strains, strain wtn01, hits give low values 0.843 | S. cerevisiae strains, strain wild type, hits give low values 0.798
